Measurements as given in the supplement of paper PMC11732987, “Enantioselective OTUD7B fragment discovery through chemoproteomics screening and high-throughput optimisation” (Communications Chemistry, 2025).

Key:
Experiment in all cases: log2 ratio of Biotin-Ahx-Ub-VS probe labelling (fragment/DMSO); higher = less target engagement (more negative = stronger competition), active = hit call of the paper (q ≤ 0.05, log2 ratio ≤ -1)
Settings in all cases: compound concentration: 200 uM; treatment time: 3 h
USP34 = USP34 (UniProt Q70CQ2)
Chain of USP34 (Q70CQ2 whole entry, the tested form may be a part): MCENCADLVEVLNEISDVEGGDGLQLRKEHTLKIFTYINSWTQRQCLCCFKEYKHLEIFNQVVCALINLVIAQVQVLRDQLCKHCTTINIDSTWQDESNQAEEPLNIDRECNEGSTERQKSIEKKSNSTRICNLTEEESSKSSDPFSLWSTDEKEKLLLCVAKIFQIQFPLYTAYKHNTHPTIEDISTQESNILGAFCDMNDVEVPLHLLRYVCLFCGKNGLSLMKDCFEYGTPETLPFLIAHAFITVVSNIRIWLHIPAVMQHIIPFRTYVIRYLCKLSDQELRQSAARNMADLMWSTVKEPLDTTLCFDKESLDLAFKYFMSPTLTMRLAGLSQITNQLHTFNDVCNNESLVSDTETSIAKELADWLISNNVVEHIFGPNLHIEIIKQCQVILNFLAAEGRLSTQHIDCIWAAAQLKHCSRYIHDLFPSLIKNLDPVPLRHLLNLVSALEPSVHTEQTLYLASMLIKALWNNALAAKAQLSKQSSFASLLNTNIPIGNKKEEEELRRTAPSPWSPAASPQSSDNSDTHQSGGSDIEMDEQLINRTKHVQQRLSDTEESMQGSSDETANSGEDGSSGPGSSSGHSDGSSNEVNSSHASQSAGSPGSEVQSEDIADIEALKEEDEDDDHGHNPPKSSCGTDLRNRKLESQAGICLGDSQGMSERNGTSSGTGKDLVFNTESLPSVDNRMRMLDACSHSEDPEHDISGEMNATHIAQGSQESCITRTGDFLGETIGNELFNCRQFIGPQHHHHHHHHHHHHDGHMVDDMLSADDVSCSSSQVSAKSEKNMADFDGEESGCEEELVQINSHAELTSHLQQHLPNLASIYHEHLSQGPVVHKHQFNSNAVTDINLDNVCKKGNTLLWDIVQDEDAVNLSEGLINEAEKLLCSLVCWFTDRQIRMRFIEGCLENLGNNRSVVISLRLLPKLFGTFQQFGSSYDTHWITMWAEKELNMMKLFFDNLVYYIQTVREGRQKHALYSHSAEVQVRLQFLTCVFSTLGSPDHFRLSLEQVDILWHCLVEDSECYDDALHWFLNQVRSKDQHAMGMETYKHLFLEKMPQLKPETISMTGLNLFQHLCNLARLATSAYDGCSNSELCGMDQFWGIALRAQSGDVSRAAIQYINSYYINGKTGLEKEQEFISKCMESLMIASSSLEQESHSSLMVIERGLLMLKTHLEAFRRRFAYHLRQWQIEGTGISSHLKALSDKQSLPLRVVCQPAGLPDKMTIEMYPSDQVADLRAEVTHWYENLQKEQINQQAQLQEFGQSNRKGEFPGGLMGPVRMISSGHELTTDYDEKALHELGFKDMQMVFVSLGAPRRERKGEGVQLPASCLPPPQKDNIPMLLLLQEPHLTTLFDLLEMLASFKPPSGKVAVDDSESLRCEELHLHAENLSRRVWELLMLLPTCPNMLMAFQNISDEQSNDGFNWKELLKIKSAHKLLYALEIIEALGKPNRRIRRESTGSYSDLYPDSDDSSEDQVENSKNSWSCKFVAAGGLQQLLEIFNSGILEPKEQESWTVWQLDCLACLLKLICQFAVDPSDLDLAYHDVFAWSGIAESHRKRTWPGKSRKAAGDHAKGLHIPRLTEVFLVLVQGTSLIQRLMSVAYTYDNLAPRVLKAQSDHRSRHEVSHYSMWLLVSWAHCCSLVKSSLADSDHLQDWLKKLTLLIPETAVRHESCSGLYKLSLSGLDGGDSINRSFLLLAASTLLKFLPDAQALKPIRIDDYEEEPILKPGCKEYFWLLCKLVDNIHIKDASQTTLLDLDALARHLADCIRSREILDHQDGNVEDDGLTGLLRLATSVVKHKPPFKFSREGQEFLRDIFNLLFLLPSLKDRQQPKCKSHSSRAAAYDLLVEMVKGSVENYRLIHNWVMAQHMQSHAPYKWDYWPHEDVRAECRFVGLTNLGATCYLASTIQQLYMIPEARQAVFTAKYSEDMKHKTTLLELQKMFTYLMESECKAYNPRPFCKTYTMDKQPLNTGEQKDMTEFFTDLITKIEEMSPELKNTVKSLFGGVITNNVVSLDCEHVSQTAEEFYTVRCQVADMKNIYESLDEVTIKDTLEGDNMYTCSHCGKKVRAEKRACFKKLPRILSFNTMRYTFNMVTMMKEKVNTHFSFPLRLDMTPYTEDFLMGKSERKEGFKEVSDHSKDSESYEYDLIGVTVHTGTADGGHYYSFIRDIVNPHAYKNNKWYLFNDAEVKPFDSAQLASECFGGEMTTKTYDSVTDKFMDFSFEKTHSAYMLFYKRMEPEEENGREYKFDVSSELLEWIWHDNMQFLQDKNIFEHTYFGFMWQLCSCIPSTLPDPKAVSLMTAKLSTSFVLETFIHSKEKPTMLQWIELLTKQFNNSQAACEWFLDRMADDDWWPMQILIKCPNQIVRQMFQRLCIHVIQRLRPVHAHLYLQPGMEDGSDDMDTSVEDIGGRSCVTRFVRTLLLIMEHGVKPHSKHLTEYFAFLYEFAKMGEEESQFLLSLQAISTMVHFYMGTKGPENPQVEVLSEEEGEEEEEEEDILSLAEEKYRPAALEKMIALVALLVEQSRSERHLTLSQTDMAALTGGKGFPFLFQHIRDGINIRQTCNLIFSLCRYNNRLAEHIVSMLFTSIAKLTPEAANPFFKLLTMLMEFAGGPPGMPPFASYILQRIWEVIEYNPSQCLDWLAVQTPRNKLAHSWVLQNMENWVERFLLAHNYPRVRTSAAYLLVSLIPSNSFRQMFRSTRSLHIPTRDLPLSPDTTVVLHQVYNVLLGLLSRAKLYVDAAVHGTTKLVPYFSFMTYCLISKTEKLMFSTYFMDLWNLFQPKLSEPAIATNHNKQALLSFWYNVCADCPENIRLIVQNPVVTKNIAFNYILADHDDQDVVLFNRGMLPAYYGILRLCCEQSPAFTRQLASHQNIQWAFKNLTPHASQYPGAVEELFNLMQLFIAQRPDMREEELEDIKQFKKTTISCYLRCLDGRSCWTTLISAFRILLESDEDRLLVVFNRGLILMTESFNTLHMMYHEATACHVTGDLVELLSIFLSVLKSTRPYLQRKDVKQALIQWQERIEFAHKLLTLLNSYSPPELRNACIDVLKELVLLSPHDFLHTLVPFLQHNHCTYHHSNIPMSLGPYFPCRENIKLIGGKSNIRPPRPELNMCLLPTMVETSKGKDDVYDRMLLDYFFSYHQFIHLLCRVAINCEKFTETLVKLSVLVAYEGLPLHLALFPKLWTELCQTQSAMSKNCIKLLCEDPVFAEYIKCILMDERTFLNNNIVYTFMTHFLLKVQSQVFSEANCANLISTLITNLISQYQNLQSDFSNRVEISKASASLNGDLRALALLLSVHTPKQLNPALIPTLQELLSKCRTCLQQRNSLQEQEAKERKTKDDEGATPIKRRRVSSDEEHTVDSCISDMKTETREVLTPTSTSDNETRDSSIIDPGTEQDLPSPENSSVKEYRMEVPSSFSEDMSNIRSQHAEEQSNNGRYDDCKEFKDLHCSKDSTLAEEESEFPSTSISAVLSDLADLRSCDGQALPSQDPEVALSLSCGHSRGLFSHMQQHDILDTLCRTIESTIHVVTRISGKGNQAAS
In short: (§1)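 Global-median-normalised Spectronaut label-free quantities were compared by unpaired t-test, and values are average log2 ratios of fragment over vehicle. Only proteins with ≥2 unique peptides were used. HEK293T lysate (495 µg per sample) was treated in triplicate with fragment at 200 µM or vehicle for 3 h and then with Biotin-Ahx-Ub-VS at 0.5 µM final for 1 h. Labelled DUBs were then NeutrAvidin-enriched, digested with LysC and trypsin, and run by diaPASEF LC-MS/MS.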

USP36 = biological target: T1, USP36 (UniProt Q9P275)
T1 sequence (whole entry): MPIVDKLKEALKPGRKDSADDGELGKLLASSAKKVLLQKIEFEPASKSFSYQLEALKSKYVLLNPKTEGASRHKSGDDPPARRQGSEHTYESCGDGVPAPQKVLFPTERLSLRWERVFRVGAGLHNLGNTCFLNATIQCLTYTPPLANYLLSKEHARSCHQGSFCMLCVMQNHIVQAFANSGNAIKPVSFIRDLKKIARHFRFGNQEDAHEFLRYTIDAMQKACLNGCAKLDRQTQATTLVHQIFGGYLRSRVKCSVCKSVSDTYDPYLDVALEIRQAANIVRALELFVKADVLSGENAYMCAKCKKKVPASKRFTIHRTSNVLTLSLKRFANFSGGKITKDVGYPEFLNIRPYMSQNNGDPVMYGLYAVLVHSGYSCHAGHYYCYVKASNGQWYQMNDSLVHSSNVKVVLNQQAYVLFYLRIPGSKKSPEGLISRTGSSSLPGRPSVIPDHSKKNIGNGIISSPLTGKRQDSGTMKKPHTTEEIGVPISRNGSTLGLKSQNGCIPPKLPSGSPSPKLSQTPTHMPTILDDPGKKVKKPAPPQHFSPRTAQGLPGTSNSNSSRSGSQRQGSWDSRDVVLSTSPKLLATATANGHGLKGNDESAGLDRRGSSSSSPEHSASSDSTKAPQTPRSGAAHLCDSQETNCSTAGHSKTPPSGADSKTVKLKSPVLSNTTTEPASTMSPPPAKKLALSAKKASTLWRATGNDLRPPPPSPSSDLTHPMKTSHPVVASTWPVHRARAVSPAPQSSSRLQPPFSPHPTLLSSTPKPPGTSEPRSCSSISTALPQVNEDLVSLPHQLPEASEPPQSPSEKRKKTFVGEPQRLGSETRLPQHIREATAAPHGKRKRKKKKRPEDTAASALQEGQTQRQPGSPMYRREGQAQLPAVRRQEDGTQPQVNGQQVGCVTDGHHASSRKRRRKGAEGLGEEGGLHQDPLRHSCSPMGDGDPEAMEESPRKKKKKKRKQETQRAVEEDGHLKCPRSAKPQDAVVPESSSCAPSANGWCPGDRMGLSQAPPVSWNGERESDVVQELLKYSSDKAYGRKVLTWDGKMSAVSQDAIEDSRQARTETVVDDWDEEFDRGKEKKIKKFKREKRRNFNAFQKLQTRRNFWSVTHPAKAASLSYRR
In short: as §1

USP38 = biological target: T2, USP38 (UniProt Q8NB14)
T2 sequence (whole entry): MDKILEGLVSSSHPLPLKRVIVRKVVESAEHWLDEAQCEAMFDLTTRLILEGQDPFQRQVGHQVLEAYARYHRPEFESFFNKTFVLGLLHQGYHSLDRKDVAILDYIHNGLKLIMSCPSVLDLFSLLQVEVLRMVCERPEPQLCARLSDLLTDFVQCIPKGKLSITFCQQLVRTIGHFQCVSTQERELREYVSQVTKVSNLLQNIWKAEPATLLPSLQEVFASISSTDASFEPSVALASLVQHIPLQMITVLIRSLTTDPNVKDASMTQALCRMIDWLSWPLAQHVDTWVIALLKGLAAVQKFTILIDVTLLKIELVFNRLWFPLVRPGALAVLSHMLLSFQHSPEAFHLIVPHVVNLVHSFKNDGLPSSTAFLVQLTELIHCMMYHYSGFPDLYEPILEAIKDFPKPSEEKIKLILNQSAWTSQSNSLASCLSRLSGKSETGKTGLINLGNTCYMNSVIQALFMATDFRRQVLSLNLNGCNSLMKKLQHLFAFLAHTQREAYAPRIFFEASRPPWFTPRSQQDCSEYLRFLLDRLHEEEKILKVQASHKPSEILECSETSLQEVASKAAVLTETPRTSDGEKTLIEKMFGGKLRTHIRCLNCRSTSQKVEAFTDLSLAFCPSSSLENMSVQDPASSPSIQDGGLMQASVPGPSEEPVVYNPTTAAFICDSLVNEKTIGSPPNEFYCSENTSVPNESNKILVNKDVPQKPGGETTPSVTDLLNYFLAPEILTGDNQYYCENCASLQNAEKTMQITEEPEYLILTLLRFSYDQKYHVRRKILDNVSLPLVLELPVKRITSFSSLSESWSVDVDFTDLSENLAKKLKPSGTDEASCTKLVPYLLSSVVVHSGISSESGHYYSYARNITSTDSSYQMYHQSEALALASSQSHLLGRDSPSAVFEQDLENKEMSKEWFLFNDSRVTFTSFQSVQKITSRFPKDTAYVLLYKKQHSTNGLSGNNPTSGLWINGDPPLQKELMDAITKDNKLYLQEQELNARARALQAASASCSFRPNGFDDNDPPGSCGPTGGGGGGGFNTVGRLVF
In short: as §1

USP39 = biological target: T3, USP39 (UniProt Q53GS9)
T3 sequence (whole entry): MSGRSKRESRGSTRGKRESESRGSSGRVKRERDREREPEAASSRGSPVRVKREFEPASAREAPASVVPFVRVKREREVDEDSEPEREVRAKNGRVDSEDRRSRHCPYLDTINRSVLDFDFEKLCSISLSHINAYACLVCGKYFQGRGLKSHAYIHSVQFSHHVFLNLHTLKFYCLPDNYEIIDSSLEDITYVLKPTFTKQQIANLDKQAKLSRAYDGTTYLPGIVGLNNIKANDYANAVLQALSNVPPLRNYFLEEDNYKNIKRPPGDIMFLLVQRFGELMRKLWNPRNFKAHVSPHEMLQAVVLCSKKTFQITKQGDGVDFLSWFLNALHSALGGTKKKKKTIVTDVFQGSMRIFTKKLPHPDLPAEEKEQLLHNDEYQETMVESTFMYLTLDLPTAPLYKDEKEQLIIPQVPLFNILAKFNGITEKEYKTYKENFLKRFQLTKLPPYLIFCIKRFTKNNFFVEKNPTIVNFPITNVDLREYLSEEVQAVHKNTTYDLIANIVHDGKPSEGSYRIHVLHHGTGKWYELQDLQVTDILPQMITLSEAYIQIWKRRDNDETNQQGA
In short: as §1

USP4 = biological target: T4, USP4 (UniProt Q13107)
T4 sequence (whole entry): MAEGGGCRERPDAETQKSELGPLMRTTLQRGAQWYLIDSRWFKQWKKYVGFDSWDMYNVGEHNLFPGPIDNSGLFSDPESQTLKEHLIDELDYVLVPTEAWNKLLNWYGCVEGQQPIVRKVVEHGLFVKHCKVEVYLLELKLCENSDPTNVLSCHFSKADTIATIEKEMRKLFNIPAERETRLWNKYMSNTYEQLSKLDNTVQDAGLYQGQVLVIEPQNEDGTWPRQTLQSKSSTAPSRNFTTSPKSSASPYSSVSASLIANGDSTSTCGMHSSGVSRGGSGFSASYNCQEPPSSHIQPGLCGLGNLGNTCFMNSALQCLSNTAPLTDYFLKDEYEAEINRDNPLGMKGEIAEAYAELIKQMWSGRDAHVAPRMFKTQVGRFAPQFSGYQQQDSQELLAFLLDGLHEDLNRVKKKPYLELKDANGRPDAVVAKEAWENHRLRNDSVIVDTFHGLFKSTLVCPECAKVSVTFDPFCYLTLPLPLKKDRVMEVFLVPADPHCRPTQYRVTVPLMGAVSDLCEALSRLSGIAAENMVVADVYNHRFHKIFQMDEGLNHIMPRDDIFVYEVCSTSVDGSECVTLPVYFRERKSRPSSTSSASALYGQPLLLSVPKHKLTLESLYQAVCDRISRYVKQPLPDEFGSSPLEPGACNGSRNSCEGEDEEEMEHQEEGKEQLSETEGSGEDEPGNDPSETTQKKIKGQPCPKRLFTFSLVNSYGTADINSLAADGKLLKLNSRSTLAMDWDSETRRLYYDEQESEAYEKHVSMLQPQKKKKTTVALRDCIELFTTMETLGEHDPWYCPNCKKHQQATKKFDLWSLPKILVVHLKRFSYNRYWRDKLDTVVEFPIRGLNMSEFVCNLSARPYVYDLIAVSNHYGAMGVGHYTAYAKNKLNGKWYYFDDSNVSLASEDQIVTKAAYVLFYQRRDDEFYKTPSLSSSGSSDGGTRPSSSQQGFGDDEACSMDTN
In short: as §1

Measured: log2 ratio of Biotin-Ahx-Ub-VS probe labelling

O=C(CCl)N1CCC(c2noc3cc(F)ccc23)CC1
inactive: USP34 -0.276 | USP36 -0.165 | USP38 0.108 | USP39 0.43 | USP4 -0.235
